{"source": "paper PMC13494018", "binders": {"B1": {"name": "d8r1_design_ppi_763_dldesign_0_cycle1_af2pred (protein)", "chain": "MEKAKELAAKGDALEEEAAKATPEEAAKLYREASKYYAEAARLLLPLGDENPEIGKVVKELMAKASASYQKAVALEA"}, "B2": {"name": "d8r1_design_ppi_888_dldesign_0_cycle1_af2pred (protein)", "chain": "ATEEEKEKLKKLVEELLKAGKEGTVEEAKKAAEKLVEAAKKASLEAVLAGIAEVAKAAAELAKVNPEAAEVAREAAIELAKIALEKAD"}, "B3": {"name": "d8r1_design_ppi_473_dldesign_0_cycle1_af2pred (protein)", "chain": "STAEYLAQQQAALDATLAALDAAAAAVRTSAAGKALGDAAKKAMEIAKKLPVSVQLAVAQNQLAALQAAL"}, "B4": {"name": "d8r1_design_ppi_480_dldesign_0_cycle0_af2pred (protein)", "chain": "SEEEERRRRAEEAADEIVAAAKADPAAAAALAAEFVATSSEEERRLLANILAQKAFEDDAGLTALRAFSLALAEAVA"}, "B5": {"name": "d8r1_design_ppi_1459_dldesign_0_cycle1_af2pred (protein)", "chain": "EKAEKLRKLAKKLKELGKKIAEGDEEEAKKAAKEAAKAAREAGKISPQGKTLEYLGKKTEEAAKAGDKKTAASLADAAAALMEALAD"}, "B6": {"name": "d8r1_design_ppi_433_dldesign_0_cycle0_af2pred (protein)", "chain": "SEEEERKEIEEEGRAMARALRTSARHHAELAKKDPAAGRAAFDADAAAIRAGATPEQQPLVDAAVAEGRALLDAVEAAL"}, "B7": {"name": "d8r1_design_ppi_312_dldesign_0_cycle1_af2pred (protein)", "chain": "ALEEALRATAALVGTASQILAKEDPALAKEVAARILATAVKDPAEAAKLLKEVAKEAKERGWPAAEYYAAAAEALKAAAEA"}, "B8": {"name": "d8r1_design_ppi_1231_dldesign_0_cycle1_af2pred (protein)", "chain": "MTEEEMAALVQAARDAAKAAAAAAGPAVAPTMAAMVALAEEERDNPGELESIAQSVATAAARAVAAAAAAA"}, "B9": {"name": "d8r1_design_ppi_1301_dldesign_0_cycle1_af2pred (protein)", "chain": "AENEADFNALKRVAQSILDRAAELAAAGADRALVERLAASAVQAAELAAEEGTPEEGAALIAETRAAVAAVLAA"}, "B10": {"name": "d8r1_design_ppi_217_dldesign_0_cycle1_af2pred (protein)", "chain": "GDAVMEAAAAISNAAAAAIAAAKADPAKADEALAAATATAKALADATGKPLVKAVAKGATARVAAVAAAVKAAA"}, "B11": {"name": "d8r1_design_ppi_80_dldesign_0_cycle1_af2pred (protein)", "chain": "ETPEEKANALFRAFNNVATYAAAKVPALAAAAAAAIAASADPAKLGAAAAAFAAAAAATPAAAALGTSAQAIADKAVATAK"}, "B12": {"name": "d8r1_design_ppi_1034_dldesign_0_cycle1_af2pred (protein)", "chain": "DQAFTDAAAAAKALAAIPKYKALGDSLAARVAALAAAAAAARAAGAADPATAAEDAAAAAALAAAAKNIGDFAKAMLKAIEEDE"}, "B13": {"name": "d8r1_design_ppi_1086_dldesign_0_cycle1_af2pred (protein)", "chain": "AAAAVAAAAAAGGEAAMAEFLDLSNPEQGKELKDKAAAKVAALAAANPAVAAQINAAYNAQLARGKALAAEARADK"}, "B14": {"name": "d8r1_design_ppi_179_dldesign_0_cycle0_af2pred (protein)", "chain": "STAARNAAAGIAAAAKENPKSGAKLGKGAIDVLAKKDKKEAAEAAKLAAEQAKAAGKEEVAKEMEELAKKVEAEI"}, "B15": {"name": "d8r1_design_ppi_1429_dldesign_0_cycle0_af2pred (protein)", "chain": "SSLESEERLRRMAEGIAERTLRVVERLAKEDLETARRAAENTRGLLAKLGPVAAKIGEETWERAEAILAAIA"}, "B16": {"name": "d8r1_design_ppi_860_dldesign_0_cycle1_af2pred (protein)", "chain": "DEAYELAAKALAEAAKLRAAADAALAAAGAAGAVEAAALFTAAVKVLEETAKKLKELGSSLGDFTAAAAEREAARAAARIAAALA"}, "B17": {"name": "d8r1_design_ppi_290_dldesign_0_cycle0_af2pred (protein)", "chain": "SREEAERLKEEIERLAREGIAGDAETAARAMREIHELAIRSTELDPEDAAEVNQKAAEAMLRVGDAREAMLAA"}, "B18": {"name": "d8r1_design_ppi_1358_dldesign_0_cycle1_af2pred (protein)", "chain": "AAAESAALAAALAALRKTEVGPFARQYIIYRLLAQVAEAKGDEETAKRAKAKAEELAKAYPEAAAAADAALALAQAALAA"}, "B19": {"name": "d8r1_design_ppi_705_dldesign_0_cycle0_af2pred (protein)", "chain": "MTPSTRAMLHIGRANAAAQALAADPAAAAAAVAEEMAAAAREAAKASPEVREQNLRAMDAAVAALKAANPAVGAAARAAMEEELARL"}, "B20": {"name": "d8r1_design_ppi_1244_dldesign_0_cycle0_af2pred (protein)", "chain": "EEEEKEEKETYEKAYYLAKAAINAVNTGKEAAVASGKAALIAAGKLIPEWAAEAKAAKTAEEIKAVAEKLAEAAKKKIE"}, "B21": {"name": "d8r1_design_ppi_723_dldesign_0_cycle0_af2pred (protein)", "chain": "GGKSIAEIARIHGARTAAAVLAETGDAAAAAKIKAVAEKAAKEIEKASDNYDKMAEIFRKMVEEIEKITAAAKAAAA"}, "B22": {"name": "d8r1_design_ppi_1245_dldesign_0_cycle0_af2pred (protein)", "chain": "SVAEQRAELAAIVDRTLAAAAAEDPRAAGRAGAAELARLLARSSDEVKPAANAAIAAFNTLIRDPAAGAAALEAVRAELA"}, "B23": {"name": "d8r1_design_ppi_1212_dldesign_0_cycle1_af2pred (protein)", "chain": "AAALAEKLVATALAIGDAVLKKYPEAFGAKLAAARALIAADPVAGIRALGEAAAEVAPAEIAPGIRSMLNAIADRAAELLA"}, "B24": {"name": "d8r1_design_ppi_655_dldesign_0_cycle0_af2pred (protein)", "chain": "SDAKAAAQAAKNGAESATEKANEYEAKGKATGDKALLAKAKTLYDSAATLYAFGTKESGGEYQANLDAAKAKAAAAAALLA"}, "B25": {"name": "d8r1_design_ppi_136_dldesign_0_cycle1_af2pred (protein)", "chain": "SAAEEAARKSLFAVADSILAANLARAKAAAAAGDAAAAAAALQNTRDGGEMVTKMALARGDEETAAELAARFAAAAAEIAAILAA"}, "B26": {"name": "d8r1_design_ppi_178_dldesign_0_cycle1_af2pred (protein)", "chain": "ATEAVAQAIVLAAKRAAALPNAATAVANLAALVALLIEDPRVAEGAVEGAKEAAKALEAAGRTEEAKALLSAAEAAVAETAAKRA"}, "B27": {"name": "d8r1_design_ppi_978_dldesign_0_cycle1_af2pred (protein)", "chain": "MKHLEEQRKAAEKVAEKAAKEAEKEIAKVVSEEEAKKLAEKLKEQSKTSNELLVEKHKDLPVEEIEKLAERNAKGLALRALAIAKE"}, "B28": {"name": "d8r1_design_ppi_1032_dldesign_0_cycle0_af2pred (protein)", "chain": "SEEEENKEKAEALEKAAKNTTAIGDEKAAKDAAGKEKGAKAYNGAAALYEAAAKVSSPERAKEFKAKAAEAKAKAAAAQAAAAA"}, "B29": {"name": "d8r1_design_ppi_271_dldesign_0_cycle1_af2pred (protein)", "chain": "ADAALAALIAEAAQAAYDDGPRGIAALAGALLRAFPSLSAETLAAIIAATAADPAAAAALIAALAAAHPEAAPALAAELRALLAELA"}, "B30": {"name": "d8r1_design_ppi_460_dldesign_0_cycle1_af2pred (protein)", "chain": "DETGERKATALAAISATVAAAKAAIDANAADPAAAQAALDAAKKALAAIAAKSGLPSVKGVAETAAKKLAAYATAVAAAAA"}, "B31": {"name": "d8r1_design_ppi_1247_dldesign_0_cycle1_af2pred (protein)", "chain": "SSNKETSKLIREAMKIIGESLAAARAAVAAGDKAAAQAAVDAGVAKIEELAKKSKDPATKETLLKLAENLRRQGARVIA"}, "B32": {"name": "d8r1_design_ppi_156_dldesign_0_cycle1_af2pred (protein)", "chain": "MEEEKKKEEEEQKEAERMAKALENAIDAIEARVKAAPAAEQPALAKAADNAAAAADVLKKKDPELGQKVKDRANAVLAAARAK"}, "B33": {"name": "d8r1_design_ppi_660_dldesign_0_cycle1_af2pred (protein)", "chain": "EQAELEALAAAAKAAAAQAYALALASRAQAPAAYAALQQAFALAAQLPEEVAAELKAAAAQALADGLLAREKAE"}, "B34": {"name": "d8r1_design_ppi_1413_dldesign_0_cycle1_af2pred (protein)", "chain": "GSLLEELAKKEEELKDEEKMLKAHENALEIGIKKAEEDPAKGAKILENLAKNAEAAAKKASPEIAKKFKELAERAKKAAKEAKKKAA"}, "B35": {"name": "d8r1_design_ppi_259_dldesign_0_cycle1_af2pred (protein)", "chain": "AAAAARLATALANAIAGTNTIKKASTAKSASQFLAASTDRLATLYAADPALVAKLRAAAAAAKAGVDAGLAAAKEALAAATAAG"}, "B36": {"name": "d8r1_design_ppi_1486_dldesign_0_cycle0_af2pred (protein)", "chain": "SEELEKAKEEARKARERLLRLAEEAAAVDPAVAAAGRNAAAGAEKLISTGSLGSARAGKAIAEAAARRAEAVLAAAAAA"}, "B37": {"name": "d8r1_design_ppi_877_dldesign_0_cycle0_af2pred (protein)", "chain": "ALRAATEALLAEAERLREEILELGRAAESESVRNFAEGVAREVERLIAEAKAAAADPEAALALAQAALRTAREGLAGVRALTAAKAE"}, "B38": {"name": "d8r1_design_ppi_1117_dldesign_0_cycle1_af2pred (protein)", "chain": "AAAEAQARALAAELLAEAFDDPELAARALALPPHHAAALAAGQIVAKKSDEEAAAAVARANQVHALAAAAAAAA"}}, "note": "Unmarked numbers belong to inactive results. How the calls were made is not given here."}
{"molecular_target": "PDL1, Q9NZQ7", "sequence (Q9NZQ7 whole entry)": "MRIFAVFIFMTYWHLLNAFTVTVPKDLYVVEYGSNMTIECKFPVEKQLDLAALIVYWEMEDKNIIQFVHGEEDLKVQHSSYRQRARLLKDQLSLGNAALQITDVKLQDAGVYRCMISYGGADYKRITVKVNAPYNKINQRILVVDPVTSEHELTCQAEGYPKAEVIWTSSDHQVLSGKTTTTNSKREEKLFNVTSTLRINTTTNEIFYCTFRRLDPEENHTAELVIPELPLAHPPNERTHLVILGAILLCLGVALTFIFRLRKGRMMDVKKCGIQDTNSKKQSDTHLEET"}
{"binder": "B1", "binding in a display sort": "not found"}
{"binder": "B2", "binding in a display sort": "not found"}
{"binder": "B3", "binding in a display sort": "not found"}
{"binder": "B4", "binding in a display sort": "not found"}
{"binder": "B5", "binding in a display sort": "not found"}
{"binder": "B6", "binding in a display sort": "not found"}
{"binder": "B7", "binding in a display sort": "not found"}
{"binder": "B8", "binding in a display sort": "not found"}
{"binder": "B9", "binding in a display sort": "not found"}
{"binder": "B10", "binding in a display sort": "not found"}
{"binder": "B11", "binding in a display sort": "not found"}
{"binder": "B12", "binding in a display sort": "binds (active)"}
{"binder": "B13", "binding in a display sort": "not found"}
{"binder": "B14", "binding in a display sort": "not found"}
{"binder": "B15", "binding in a display sort": "not found"}
{"binder": "B16", "binding in a display sort": "not found"}
{"binder": "B17", "binding in a display sort": "not found"}
{"binder": "B18", "binding in a display sort": "binds (active)"}
{"binder": "B19", "binding in a display sort": "not found"}
{"binder": "B20", "binding in a display sort": "not found"}
{"binder": "B21", "binding in a display sort": "not found"}
{"binder": "B22", "binding in a display sort": "not found"}
{"binder": "B23", "binding in a display sort": "not found"}
{"binder": "B24", "binding in a display sort": "not found"}
{"binder": "B25", "binding in a display sort": "not found"}
{"binder": "B26", "binding in a display sort": "not found"}
{"binder": "B27", "binding in a display sort": "not found"}
{"binder": "B28", "binding in a display sort": "not found"}
{"binder": "B29", "binding in a display sort": "not found"}
{"binder": "B30", "binding in a display sort": "not found"}
{"binder": "B31", "binding in a display sort": "not found"}
{"binder": "B32", "binding in a display sort": "not found"}
{"binder": "B33", "binding in a display sort": "not found"}
{"binder": "B34", "binding in a display sort": "not found"}
{"binder": "B35", "binding in a display sort": "not found"}
{"binder": "B36", "binding in a display sort": "not found"}
{"binder": "B37", "binding in a display sort": "not found"}
{"binder": "B38", "binding in a display sort": "not found"}
